Experimental data from PubChem BioAssay.
Active and inactive are the calls of the source.

Experiments:
Albumin (Bos taurus) = Albumin (Bos taurus) (UniProt P02769); assay: bovine serum albumin binders on microarray, profiling panel, artefact control for SMM control protein annotation, biochemical, small-molecule microarray, Alexa647 label, 635/667 nm fluorescence (AID 1118); conditions: BSA-A647 binding, fluorescence 635 nm, higher = more signal;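 note: score merges 667 nm emission intensity and signal-to-noise per printed compound spot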
[1] = small-molecule microarray binders of probe aXIP, primary screen, biochemical, NeuroSMM set, 635/667 nm fluorescence (AID 1119); conditions: higher = more signal, called active from +8 up or from −8 down;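 note: probe is the protein aXip251-270 applied at 1 µg/mL to compound-printed slides; binding of probe to printed compounds measured as 667 nm fluorescence plus signal to noise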
[2] = small-molecule binders of probe aNOTCH3, primary screen, biochemical, small-molecule microarray, 635/667 nm fluorescence (AID 1120); conditions: higher = more signal;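 note: probe is a biotin-tagged antibody raised against NOTCH3 rather than NOTCH3 protein; score merges spot fluorescence near 667 nm with spot signal to noise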
[3] = small-molecule binders of probe aNOTCH2, primary screen, biochemical, small-molecule microarray, 635/667 nm fluorescence (AID 1121); conditions: higher = more signal;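 note: score merges feature fluorescence read at 667 nm with its signal to noise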
[4] = target: Carbonic anhydrase 2 (Homo sapiens) (UniProt P00918); assay: CAII small-molecule binders, profiling panel, biochemical, small-molecule microarray, Alexa647-labelled CAII (AID 1122); conditions: CAII-A647 binding fluorescence, higher = more signal
[5] = COS7 lysate on small-molecule microarray, probe aHis, 635 nm (AID 1123); conditions: COS7 cell lysate, fluorescence, higher = more signal;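 note: z-score combines 667nm fluorescence intensity with signal-to-noise per printed compound spot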
[6] = compound binding in COS7 lysate, probe aLAP1, primary screen, cell lysate, small-molecule microarray (AID 1124); conditions: probe aLAP1, fluorescence, higher = more signal;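 note: lysate comes from COS7 cells expressing LAP1 and is applied at 0.3 µg/mL; score merges spot fluorescence near 667 nm with signal-to-noise over triplicate slides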
Sam68 (KHDRBS1) = assay: Sam68 small-molecule binders, primary screen, biochemical, small-molecule microarray, 635 nm fluorescence (AID 1125); conditions: small-molecule microarray binding, higher = more signal;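 note: score merges 667 nm channel intensity with signal to noise over triplicate slides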
[7] = test system: Chordin-like protein 2 (CHRDL2); assay: CHRDL2 small-molecule binders, primary screen, biochemical, small-molecule microarray, 635 nm fluorescence (AID 1126); conditions: small-molecule microarray binding, fluorescence 635 nm; higher = more signal;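 note: printed compound slides probed with Chrdl2 protein at 4 µg/mL for 1 h at 4 C; score merges 667 nm emission intensity with signal to noise over three replicate slides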
[8] = target: Concanavalin-A (Canavalia ensiformis) (UniProt P02866); assay: ConA small-molecule binders, primary screen, artefact control for SMM control protein annotation, biochemical, small-molecule microarray, Alexa647 label, 635 nm (AID 1127); conditions: ConA-A647 binding fluorescence, higher = more signal;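 note: z combines 667 nm emission intensity with signal-to-noise across three replicate slides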
[9] = anti-His antibody binders, primary screen, artefact control for SMM control protein annotation, biochemical, small-molecule microarray, 635 nm fluorescence (AID 1128); conditions: anti-His Alexa647 antibody binding, higher = more signal;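 note: score merges feature fluorescence with signal-to-noise for each printed compound spot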
[10] = test system: Human papillomavirus type 1a E7 protein (residues 1-88); assay: HPV1a E7 small-molecule binders, primary screen, biochemical, small-molecule microarray, residues 1-88, 635 nm (AID 1129); conditions: small-molecule microarray binding, fluorescence 635 nm; higher = more signal
[11] = target: Focal adhesion kinase 1 (Homo sapiens) (UniProt Q05397); assay: small-molecule microarray binders of FAK, primary screen, biochemical, 635/667 nm fluorescence, BSA, DTT (AID 1130); conditions: PTK2 binding, 635 nm fluorescence, higher = more signal;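 note: composite of spot emission at 667 nm and signal to noise over triplicate slides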
[12] = test system: Fibrinogen (Alexa647-labelled); assay: fibrinogen binders on compound microarrays, profiling panel, artefact control for SMM control-protein annotation, biochemical, small-molecule microarray, 635/667 nm fluorescence (AID 1131); conditions: fibrinogen-A647 binding fluorescence, higher = more signal;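 note: z-score merges 667 nm fluorescence with per-spot signal-to-noise over triplicate slides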
[13] = target: Follistatin (Homo sapiens) (UniProt P19883); assay: follistatin binders on small-molecule microarrays, primary screen, biochemical, small-molecule microarray, 635/667 nm fluorescence (AID 1132); conditions: FST binding, 635 nm fluorescence, higher = more signal
[14] = target: Fibroblast growth factor 2 (Homo sapiens) (UniProt P09038); assay: FGF2 binders on small-molecule microarrays, primary screen, biochemical, small-molecule microarray, 635/667 nm fluorescence (AID 1133); conditions: small-molecule microarray binding, FGF2, fluorescence 635/667; higher = more signal
[15] = mitochondrial membrane potential change in A549 cells, profiling panel, cell-based, JC-1 fluorescence, basal, 24 h, 100 nL (AID 1138); conditions: higher = more signal;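 note: A549 lung adenocarcinoma cells under basal conditions with no added stimulus; test concentration not given here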
Lefty1 = Lefty1 binders on small-molecule microarrays, primary screen, biochemical, small-molecule microarray, 635/667 nm fluorescence (AID 1139); conditions: small-molecule microarray binding, fluorescence 635/667; higher = more signal
[16] = test system: wheat germ agglutinin (Triticum aestivum), Alexa647-labelled; assay: wheat germ agglutinin binders on compound microarrays, profiling panel, artefact control for SMM control-protein annotation, biochemical, small-molecule microarray, 635/667 nm fluorescence (AID 1140); conditions: WGA-A647 binding, 635 nm fluorescence, higher = more signal;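 note: score merges 667 nm feature emission with signal to noise over triplicate slides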
[17] = target: Luciferin 4-monooxygenase (Photinus pyralis) (UniProt P08659); assay: firefly luciferase enzyme inhibitors, primary screen, biochemical, luminescence, purified enzyme, 2006 set (AID 1141); conditions: SteadyGlo luminescence, 30 min, higher = more signal, called active from +8 up or from −8 down;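 note: cell-free assay with purified firefly luciferase at 100 ng per well in PBS; test concentration not given here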
Chain of Luciferin 4-monooxygenase (Photinus pyralis) (P08659 whole entry, looked up): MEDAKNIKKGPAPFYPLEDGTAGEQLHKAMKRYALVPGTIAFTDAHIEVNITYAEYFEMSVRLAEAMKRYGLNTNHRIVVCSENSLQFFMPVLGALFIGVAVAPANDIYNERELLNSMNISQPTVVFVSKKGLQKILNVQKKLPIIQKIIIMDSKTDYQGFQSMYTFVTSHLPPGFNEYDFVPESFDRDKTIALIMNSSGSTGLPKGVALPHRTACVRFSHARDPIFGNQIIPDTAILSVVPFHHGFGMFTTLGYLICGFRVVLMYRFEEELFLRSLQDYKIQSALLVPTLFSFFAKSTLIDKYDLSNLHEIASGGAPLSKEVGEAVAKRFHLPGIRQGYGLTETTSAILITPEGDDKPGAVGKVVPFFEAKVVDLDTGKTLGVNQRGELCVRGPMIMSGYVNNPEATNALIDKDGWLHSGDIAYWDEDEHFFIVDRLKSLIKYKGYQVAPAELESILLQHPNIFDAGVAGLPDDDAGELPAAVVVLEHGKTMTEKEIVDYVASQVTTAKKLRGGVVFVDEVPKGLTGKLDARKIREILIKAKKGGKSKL

Chain of Albumin (Bos taurus) (P02769 whole entry, looked up): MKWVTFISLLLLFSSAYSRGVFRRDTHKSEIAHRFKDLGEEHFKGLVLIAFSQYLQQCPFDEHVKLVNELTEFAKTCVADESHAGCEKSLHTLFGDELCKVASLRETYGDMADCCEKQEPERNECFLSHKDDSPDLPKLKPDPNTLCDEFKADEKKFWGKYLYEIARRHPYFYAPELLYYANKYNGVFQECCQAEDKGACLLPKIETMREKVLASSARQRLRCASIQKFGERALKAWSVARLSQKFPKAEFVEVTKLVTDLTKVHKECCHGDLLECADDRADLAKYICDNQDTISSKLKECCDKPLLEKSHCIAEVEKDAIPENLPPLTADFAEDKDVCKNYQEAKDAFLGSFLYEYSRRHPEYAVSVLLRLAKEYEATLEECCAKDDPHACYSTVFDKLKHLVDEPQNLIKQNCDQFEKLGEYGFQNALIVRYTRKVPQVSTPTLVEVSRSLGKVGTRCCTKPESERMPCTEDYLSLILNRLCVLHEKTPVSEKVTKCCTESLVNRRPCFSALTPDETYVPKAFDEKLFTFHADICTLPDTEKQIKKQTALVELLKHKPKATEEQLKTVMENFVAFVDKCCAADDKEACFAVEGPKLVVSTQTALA
Chain of Fibroblast growth factor 2 (Homo sapiens) (P09038 whole entry, looked up): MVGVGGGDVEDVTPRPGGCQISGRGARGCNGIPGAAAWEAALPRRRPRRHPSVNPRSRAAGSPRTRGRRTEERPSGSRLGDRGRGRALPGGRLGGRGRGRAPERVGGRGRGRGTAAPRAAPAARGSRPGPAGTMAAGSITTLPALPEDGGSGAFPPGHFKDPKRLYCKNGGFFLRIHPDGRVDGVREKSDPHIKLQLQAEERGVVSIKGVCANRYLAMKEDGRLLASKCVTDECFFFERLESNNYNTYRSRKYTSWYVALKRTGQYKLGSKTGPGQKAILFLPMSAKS
Chain of Concanavalin-A (Canavalia ensiformis) (P02866 whole entry, looked up): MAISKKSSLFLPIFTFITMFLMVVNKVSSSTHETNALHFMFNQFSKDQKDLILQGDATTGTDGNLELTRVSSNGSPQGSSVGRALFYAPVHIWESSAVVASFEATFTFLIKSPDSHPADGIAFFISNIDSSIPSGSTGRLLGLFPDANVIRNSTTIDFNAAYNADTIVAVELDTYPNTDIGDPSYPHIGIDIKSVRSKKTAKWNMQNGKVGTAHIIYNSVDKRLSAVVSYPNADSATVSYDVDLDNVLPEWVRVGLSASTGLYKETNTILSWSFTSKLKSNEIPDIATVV
Chain of Follistatin (Homo sapiens) (P19883 whole entry, looked up): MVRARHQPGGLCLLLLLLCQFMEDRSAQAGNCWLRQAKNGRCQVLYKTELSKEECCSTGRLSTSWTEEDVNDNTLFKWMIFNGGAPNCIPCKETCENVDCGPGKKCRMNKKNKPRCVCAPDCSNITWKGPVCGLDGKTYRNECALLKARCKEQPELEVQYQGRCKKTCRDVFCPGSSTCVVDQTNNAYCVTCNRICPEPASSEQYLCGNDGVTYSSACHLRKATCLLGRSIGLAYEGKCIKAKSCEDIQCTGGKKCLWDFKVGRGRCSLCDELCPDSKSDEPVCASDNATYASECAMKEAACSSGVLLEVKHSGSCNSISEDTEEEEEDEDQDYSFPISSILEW
Chain of Focal adhesion kinase 1 (Homo sapiens) (Q05397 whole entry, looked up): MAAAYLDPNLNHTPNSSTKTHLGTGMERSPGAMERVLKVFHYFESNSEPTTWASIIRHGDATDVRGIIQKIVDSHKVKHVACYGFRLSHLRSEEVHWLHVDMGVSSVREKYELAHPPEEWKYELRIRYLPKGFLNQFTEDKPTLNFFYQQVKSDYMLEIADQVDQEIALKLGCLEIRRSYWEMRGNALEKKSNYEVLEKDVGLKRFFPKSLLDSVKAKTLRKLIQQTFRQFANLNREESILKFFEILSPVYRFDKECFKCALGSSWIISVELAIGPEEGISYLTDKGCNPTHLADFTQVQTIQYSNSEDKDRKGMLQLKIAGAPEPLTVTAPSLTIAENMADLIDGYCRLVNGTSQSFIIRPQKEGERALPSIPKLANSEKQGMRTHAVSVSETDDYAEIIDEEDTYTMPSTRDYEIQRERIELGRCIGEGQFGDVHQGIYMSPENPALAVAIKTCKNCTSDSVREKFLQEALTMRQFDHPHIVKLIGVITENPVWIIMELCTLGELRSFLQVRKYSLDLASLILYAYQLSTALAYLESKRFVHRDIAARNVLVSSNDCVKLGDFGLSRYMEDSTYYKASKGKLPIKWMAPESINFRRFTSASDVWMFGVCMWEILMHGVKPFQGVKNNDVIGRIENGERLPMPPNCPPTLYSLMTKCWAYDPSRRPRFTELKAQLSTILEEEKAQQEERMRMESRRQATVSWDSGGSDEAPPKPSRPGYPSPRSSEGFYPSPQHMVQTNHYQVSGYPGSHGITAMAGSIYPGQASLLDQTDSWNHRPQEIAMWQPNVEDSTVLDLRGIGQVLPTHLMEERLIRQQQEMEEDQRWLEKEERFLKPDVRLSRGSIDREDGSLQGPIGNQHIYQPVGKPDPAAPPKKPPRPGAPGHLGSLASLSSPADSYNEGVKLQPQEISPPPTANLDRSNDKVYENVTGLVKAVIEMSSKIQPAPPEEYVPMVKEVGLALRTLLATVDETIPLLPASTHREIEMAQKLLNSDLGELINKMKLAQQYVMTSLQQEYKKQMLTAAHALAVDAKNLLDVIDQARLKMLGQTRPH

Row | SMILES | composite z-score (Albumin (Bos taurus)) | composite Z-score [1] | composite z-score [2] | composite z-score [3] | composite z-score [4] | composite z-score [5] | composite z-score [6] | composite z-score (Sam68 (KHDRBS1)) | composite z-score [7] | composite z-score [8] | composite z-score [9] | composite z-score [10] | composite z-score [11] | composite z-score [12] | composite z-score [13] | composite z-score [14] | z-score [15] | composite z-score (Lefty1) | composite z-score [16] | z-score [17]
1 | COC(=O)[C@H](C)NC(=O)CCC1CC(OC(=O)NCc2cccc3ccccc23)CC2(CCCC(COC(=O)NCCOc3ccccc3)O2)O1 (stereo not given in full) | 0.445 | -0.0662 (inactive) | -0.0694 | -0.161 | 0.295 | 1.17 | 0.106 | 1.23 | -0.254 | 1.09 | 0.334 | 1.12 | 0.549 | 0.793 | 0.145 | -0.142 | -0.333 | 0.318 | 0.502 | 1.32 (inactive)
2 | O=C1[C@H]2[C@H]3[C@H](O)[C@H](O)CC(=NOCc4ccccc4)[C@@H]3CC[C@H]2C(=O)N1c1cccc(Oc2ccccc2)c1 | 0.446 | 0.0894 (inactive) | -0.119 | -0.147 | 0.146 | 0.536 | 0.397 | 1.32 | 0.0204 | 0.335 | 0.695 | 0.452 | 0.0881 | 0.96 | 0.248 | 0.184 | 0.578 | 0.687 | 0.315 | 0.245 (inactive)
3 | COC(=O)C1=C(C)N(Cc2ccccc2)C2=C3C(=O)OCC[C@@H]3[C@@](O)(C(=O)OC)C(=O)N2[C@@H]1c1ccccc1 | -0.0298 | -0.135 (inactive) | 0.0182 | -0.14 | -0.085 | 0.132 | -0.186 | -0.0394 | 0.487 | 0.325 | 0.0356 | 0.0787 | 0.19 | 0.332 | 0.384 | 0.402 | 1.48 | 0.836 | 0.0974 | -0.653 (inactive)
4 | C[C@@H](c1ccccc1)N1C(=O)[C@H]2[C@H]3[C@H](O)[C@H](O)CC(=NOCc4ccccc4)[C@@H]3CC[C@H]2C1=O | 0.758 | 0.081 (inactive) | -0.0055 | -0.0467 | -0.247 | 0.043 | 0.017 | -0.105 | 0.823 | -0.577 | 0.151 | -0.513 | 0.0826 | 0.0844 | -0.7 | -0.0815 | -0.781 | -0.684 | 0.32 | 0.747 (inactive)
5 | CC(=O)OC[C@H]1O[C@H](CC=NOC(C)CN2CCCc3nc(C)c(C)cc32)C=C[C@@H]1OC(C)=O (stereo not given in full) | -0.0846 | 1.01 (inactive) | 0.0591 | 0.0032 | 0.0124 | 0.0855 | 0.53 | 1.2 | 1.15 | -0.152 | 1.42 | 0.507 | 0.246 | 0.145 | 0.803 | 0.684 | -0.221 | 0.947 | -0.0862 | 0.767 (inactive)
6 | CON=C1c2cc(OC)ccc2O[C@H](c2cccc(OC)c2)[C@H]1O | -0.181 | 0.133 (inactive) | 0.123 | 0.0267 | 0.11 | 0.275 | 0.332 | 0.415 | 0.707 | 0.267 | 0.293 | 0.416 | 0.197 | 0.273 | 0.587 | 0.675 | 0.314 | 0.6 | 0.208 | -2.9 (inactive)
